# Test results reported in PubChem BioAssay.
# Calls of active or inactive are those of the source.
# How the values were obtained:
# [1] = binders of probe aFSTL3 on microarray, primary screen, stem cell growth factor project, biochemical, small-molecule microarray, fluorescence 635/667 (AID 1064); details: higher = more signal; small-molecule microarray, probe aFSTL3, fluorescence unless noted;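 note: measures binding of the biotinylated anti-FSTL3 antibody to printed compounds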
# [2] = binders from COS7 lysate, DM2A8 probe, primary screen, torsin A project, cell lysate, small-molecule microarray, fluorescence 635/667 (AID 1065); details: higher = more signal; small-molecule microarray, COS7 cell lysate, probe DM2A8, fluorescence, COS7 lysate expressing mutant human TOR1A unless noted
# [3] = binders of probe aFGF2 on microarray, primary screen, stem cell growth factor project, biochemical, small-molecule microarray, fluorescence 635/667 (AID 1067); details: higher = more signal; small-molecule microarray, probe aFGF2, fluorescence unless noted;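 note: measures binding of biotinylated aFGF2 protein to printed compounds on slides; z-score merges feature fluorescence and signal-to-noise across triplicate slides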
# [4] = binders of probe aFGF10 on microarray, primary screen, stem cell growth factor project, biochemical, small-molecule microarray, fluorescence 635/667 (AID 1071); details: higher = more signal; small-molecule microarray, probe aFGF10, fluorescence unless noted;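 note: score merges 667 nm spot intensity and signal to noise from triplicate slides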
# [5] = target: Neurogenic locus notch homolog protein 2 (Homo sapiens) (UniProt Q04721); assay: Notch2 binders on small-molecule microarrays, primary screen, biochemical, small-molecule microarray, 635 nm fluorescence, stem cell growth factors (AID 1073); details: Notch2 binding, higher = more signal
# [6] = target: Pro-neuregulin-1, membrane-bound isoform (Homo sapiens) (UniProt Q02297); assay: NRG1 binders on small-molecule microarrays, primary screen, psychiatric disease protein project, biochemical, small-molecule microarray, fluorescence 635/667 (AID 1075); details: NRG1 binding, 635 nm fluorescence, higher = more signal;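 note: score combines 667 nm spot fluorescence with signal to noise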
# [7] = test system: Neuregulin-1 EGF-like domain; assay: binders of neuregulin-1 EGF-like domain, primary screen, biochemical, small-molecule microarray, 635 nm fluorescence (AID 1081); details: small-molecule microarray binding, higher = more signal;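 note: binding of the protein to compounds printed on small-molecule microarray slides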
# [8] = FRG1 promoter luciferase signal modulators, primary screen, FRG1 inhibition for FSHD, cell-based, C2C12 myotubes, firefly/Renilla luciferase, luminescence (AID 1084); details: higher = more signal, called active from +8 up or from −8 down unless noted
# [9] = binders of probe aFST on microarray, primary screen, stem cell growth factor project, biochemical, small-molecule microarray, fluorescence 635/667 (AID 1086); details: higher = more signal;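 note: score merges 667 nm fluorescence with signal-to-noise of each printed compound spot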
# [10] = binders of probe aHhip on microarray, primary screen, stem cell growth factor project, biochemical, small-molecule microarray, fluorescence 635/667 (AID 1087); details: higher = more signal;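 note: score merges spot fluorescence at 667nm with spot signal to noise ratio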
# [11] = test system: PRMT1 (protein arginine N-methyltransferase 1); assay: PRMT1 binders on small-molecule microarrays, primary screen, biochemical, small-molecule microarray, 635 nm fluorescence (AID 1088); details: small-molecule microarray binding, higher = more signal;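 note: binding of Prmt1 protein to compounds spotted on small-molecule microarray slides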
# [12] = yeast growth modulation, basal conditions, primary screen, YJM789 clinical isolate, OD600, 24 h (AID 1089);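 note: growth of clinical yeast isolate S. cerevisiae YJM 789 seeded 1000 cells per well; test concentration not given here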; details: S. cerevisiae YJM789 growth; higher = more signal, called active from +8 up or from −8 down unless noted
# [13] = fission yeast growth modulation, primary screen, strain 972, OD600, 24 h, no modulator (AID 1090);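 note: basal condition with compound alone and no growth modifier present; test concentration not given here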; details: S. pombe 972 growth; higher = more signal, called active from +8 up or from −8 down unless noted
# [14] = S. cerevisiae growth modulation with rapamycin, primary screen, strain BY4716, OD600, 96 h (AID 1091); details: higher = more signal, called active from +8 up or from −8 down unless noted; note: test concentration not given here
# [15] = target: Torsin-1A-interacting protein 2 (Homo sapiens) (UniProt Q8NFQ8); assay: LULL1 binders on small-molecule microarray, primary screen, cell lysate, human LULL1 lysate, 635/667 nm fluorescence (AID 1092); details: hLULL1 lysate binding, 635 nm fluorescence, higher = more signal;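 note: probe is lysate of COS7 cells overexpressing human LULL1; score merges per-feature 667 nm fluorescence with signal-to-noise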
# [16] = E. coli growth modulation, two-sided OD650, primary screen, E. coli filamentation project, strain DRC41, 24 h (AID 1093); details: OD650, 24 h; higher = more signal, called active from +8 up or from −8 down unless noted;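 note: MC1000 strain lacking acrAB efflux and sulA so SOS filamentation is blocked; test concentration not given here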
# [17] = small-molecule microarray binders of probe aLefty2, primary screen, biochemical, biotinylated probe, 635/667 nm fluorescence (AID 1094); details: higher = more signal; small-molecule microarray, probe aLefty2, fluorescence unless noted;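 note: score merges spot fluorescence near 667 nm with spot signal-to-noise ratio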
# [18] = test system: Noggin (protein binding on small-molecule microarray); assay: Noggin binders on small-molecule microarray, primary screen, biochemical, 635/667 nm fluorescence (AID 1095); details: 635 nm fluorescence, higher = more signal;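 note: score merges 667 nm feature fluorescence with signal to noise over triplicate slides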
# [19] = target: Neurogenic locus notch homolog protein 3 (Homo sapiens) (UniProt Q9UM47); assay: NOTCH3 binders on small-molecule microarray, primary screen, biochemical, 635/667 nm fluorescence (AID 1096); details: NOTCH3 binding, 635 nm fluorescence, higher = more signal
# [20] = small-molecule microarray binders of probe aEGFR, primary screen, biochemical, biotinylated probe, 635/667 nm fluorescence (AID 1097); details: higher = more signal; small-molecule microarray, probe aEGFR, fluorescence unless noted;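 note: probe is a biotinylated anti-EGFR antibody binding compounds printed on slides; score combines fluorescence near 667 nm and signal to noise of each spot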
# Chain of Neurogenic locus notch homolog protein 3 (Homo sapiens) (Q9UM47 whole entry, looked up): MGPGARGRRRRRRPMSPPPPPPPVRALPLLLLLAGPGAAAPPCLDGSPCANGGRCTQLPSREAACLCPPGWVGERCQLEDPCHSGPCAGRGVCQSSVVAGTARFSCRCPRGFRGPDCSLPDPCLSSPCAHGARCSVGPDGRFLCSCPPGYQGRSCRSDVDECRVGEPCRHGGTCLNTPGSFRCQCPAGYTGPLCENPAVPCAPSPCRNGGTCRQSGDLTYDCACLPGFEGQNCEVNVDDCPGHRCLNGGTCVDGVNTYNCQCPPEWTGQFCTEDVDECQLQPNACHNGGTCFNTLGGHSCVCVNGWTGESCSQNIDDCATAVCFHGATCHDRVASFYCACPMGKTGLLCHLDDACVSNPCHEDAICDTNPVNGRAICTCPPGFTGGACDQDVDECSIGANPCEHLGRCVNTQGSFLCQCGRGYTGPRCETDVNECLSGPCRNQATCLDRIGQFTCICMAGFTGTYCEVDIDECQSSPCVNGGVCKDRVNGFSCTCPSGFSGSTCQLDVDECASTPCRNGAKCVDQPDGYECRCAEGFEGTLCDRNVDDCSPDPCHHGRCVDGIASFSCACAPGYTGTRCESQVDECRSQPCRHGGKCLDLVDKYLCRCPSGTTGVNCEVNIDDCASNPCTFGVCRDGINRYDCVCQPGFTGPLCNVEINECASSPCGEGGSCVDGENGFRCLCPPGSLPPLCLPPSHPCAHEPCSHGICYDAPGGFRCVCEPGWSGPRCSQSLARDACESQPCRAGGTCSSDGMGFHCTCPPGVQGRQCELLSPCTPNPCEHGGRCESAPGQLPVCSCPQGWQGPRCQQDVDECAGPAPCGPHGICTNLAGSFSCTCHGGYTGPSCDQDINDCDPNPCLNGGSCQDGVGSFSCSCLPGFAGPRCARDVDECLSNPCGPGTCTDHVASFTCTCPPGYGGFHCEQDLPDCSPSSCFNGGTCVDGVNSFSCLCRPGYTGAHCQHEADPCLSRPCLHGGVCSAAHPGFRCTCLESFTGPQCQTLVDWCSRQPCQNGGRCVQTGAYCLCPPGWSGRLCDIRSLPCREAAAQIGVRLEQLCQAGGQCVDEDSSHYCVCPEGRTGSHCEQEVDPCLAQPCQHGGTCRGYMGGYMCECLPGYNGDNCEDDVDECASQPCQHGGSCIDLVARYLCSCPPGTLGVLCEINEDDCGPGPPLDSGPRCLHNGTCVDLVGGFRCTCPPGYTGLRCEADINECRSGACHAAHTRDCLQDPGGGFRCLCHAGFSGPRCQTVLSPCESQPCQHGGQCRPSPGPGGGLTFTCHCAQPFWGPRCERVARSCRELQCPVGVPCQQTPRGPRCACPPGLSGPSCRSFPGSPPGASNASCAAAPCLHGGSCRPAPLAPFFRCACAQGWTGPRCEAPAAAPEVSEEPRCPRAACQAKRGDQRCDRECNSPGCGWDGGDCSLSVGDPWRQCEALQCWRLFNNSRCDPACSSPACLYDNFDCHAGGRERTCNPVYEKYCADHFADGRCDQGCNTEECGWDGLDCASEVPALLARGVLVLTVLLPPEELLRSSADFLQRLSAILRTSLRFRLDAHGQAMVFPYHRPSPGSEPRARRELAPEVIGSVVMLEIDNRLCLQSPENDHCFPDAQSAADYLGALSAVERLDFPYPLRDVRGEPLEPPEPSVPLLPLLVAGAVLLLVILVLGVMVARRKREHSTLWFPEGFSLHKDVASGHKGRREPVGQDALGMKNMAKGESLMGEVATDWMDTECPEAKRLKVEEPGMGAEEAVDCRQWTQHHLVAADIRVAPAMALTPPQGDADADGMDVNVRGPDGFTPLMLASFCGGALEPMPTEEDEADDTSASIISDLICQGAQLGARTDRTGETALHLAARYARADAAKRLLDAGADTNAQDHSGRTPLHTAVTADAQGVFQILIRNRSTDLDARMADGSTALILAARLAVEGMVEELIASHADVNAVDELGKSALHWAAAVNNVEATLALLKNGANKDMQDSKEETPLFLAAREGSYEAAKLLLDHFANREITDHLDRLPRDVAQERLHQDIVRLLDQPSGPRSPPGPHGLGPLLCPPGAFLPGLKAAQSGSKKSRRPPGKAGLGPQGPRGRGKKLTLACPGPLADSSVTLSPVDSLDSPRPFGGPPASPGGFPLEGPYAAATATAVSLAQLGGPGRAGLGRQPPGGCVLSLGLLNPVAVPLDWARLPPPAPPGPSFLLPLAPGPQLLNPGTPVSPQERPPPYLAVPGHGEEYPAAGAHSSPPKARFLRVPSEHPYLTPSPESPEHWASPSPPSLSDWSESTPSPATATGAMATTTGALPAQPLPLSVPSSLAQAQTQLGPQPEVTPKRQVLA
# Chain of Neurogenic locus notch homolog protein 2 (Homo sapiens) (Q04721 whole entry, looked up, canonical isoform): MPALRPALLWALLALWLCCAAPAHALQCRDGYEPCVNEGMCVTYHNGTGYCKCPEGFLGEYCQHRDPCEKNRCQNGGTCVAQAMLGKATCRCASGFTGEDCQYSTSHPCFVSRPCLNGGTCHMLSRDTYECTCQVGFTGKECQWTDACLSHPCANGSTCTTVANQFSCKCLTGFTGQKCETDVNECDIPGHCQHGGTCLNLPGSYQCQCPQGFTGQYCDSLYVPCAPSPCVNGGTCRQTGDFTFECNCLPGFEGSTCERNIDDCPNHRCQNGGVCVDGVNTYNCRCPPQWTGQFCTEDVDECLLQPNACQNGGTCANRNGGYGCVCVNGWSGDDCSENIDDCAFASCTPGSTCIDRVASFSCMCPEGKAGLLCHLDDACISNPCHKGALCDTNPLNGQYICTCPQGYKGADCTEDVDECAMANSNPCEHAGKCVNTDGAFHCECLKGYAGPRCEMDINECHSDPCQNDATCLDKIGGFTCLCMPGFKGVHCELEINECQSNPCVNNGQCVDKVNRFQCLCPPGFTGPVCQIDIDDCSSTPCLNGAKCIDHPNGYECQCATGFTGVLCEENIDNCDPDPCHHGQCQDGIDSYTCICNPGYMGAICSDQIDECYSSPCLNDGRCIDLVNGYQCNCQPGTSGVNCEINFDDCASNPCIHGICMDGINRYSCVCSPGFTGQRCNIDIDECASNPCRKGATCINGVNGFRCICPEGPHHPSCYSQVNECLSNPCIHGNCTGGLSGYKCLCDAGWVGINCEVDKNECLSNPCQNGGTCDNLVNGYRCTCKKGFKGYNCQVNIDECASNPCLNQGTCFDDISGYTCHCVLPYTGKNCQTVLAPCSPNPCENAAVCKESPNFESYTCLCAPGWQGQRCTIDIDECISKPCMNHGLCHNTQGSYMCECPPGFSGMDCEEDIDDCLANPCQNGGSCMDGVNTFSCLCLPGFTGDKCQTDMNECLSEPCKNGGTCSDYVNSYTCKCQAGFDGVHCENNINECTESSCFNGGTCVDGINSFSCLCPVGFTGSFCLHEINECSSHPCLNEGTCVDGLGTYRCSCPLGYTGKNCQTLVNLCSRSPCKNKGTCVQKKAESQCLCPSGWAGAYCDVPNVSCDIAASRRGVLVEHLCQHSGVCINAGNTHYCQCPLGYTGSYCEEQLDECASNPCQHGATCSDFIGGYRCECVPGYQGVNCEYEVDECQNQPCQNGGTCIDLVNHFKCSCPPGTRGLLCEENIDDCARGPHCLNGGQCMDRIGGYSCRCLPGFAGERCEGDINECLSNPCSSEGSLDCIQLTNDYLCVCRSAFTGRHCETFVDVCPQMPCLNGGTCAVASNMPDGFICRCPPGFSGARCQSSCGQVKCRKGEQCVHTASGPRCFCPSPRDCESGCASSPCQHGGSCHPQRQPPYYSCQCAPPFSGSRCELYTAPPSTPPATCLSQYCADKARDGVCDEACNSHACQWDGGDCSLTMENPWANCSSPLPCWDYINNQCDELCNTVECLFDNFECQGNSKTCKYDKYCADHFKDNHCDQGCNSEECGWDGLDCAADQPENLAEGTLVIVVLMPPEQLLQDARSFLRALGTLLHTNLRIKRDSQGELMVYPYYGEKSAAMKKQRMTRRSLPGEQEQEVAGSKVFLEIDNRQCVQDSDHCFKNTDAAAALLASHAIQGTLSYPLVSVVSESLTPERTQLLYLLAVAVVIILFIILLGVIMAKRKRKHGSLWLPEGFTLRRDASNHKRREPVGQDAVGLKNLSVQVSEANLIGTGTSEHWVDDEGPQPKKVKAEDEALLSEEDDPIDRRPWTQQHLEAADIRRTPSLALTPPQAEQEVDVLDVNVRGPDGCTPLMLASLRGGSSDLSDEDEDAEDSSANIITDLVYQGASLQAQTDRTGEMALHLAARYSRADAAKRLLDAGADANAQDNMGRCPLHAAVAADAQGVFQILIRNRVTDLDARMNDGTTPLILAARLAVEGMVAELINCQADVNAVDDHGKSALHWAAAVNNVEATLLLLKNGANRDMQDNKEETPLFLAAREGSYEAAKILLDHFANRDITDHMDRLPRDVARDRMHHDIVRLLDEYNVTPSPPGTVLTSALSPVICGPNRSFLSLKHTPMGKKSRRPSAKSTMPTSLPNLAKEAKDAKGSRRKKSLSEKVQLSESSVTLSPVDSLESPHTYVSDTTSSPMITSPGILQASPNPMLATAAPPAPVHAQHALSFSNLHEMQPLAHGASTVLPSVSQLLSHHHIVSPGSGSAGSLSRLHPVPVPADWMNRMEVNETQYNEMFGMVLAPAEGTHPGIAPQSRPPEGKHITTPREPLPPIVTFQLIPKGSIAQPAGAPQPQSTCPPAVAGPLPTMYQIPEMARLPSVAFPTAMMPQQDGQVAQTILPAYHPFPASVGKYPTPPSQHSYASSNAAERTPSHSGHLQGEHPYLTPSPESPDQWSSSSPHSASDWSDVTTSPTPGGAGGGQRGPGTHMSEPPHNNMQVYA
SMILES,composite z-score [1],composite z-score [2],composite z-score [3],composite z-score [4],composite z-score [5],composite z-score [6],composite z-score [7],z-score [8],composite z-score [9],composite z-score [10],composite z-score [11],z-score [12],z-score [13],z-score [14],composite z-score [15],z-score [16],composite z-score [17],composite z-score [18],composite z-score [19],composite z-score [20]
OCc1ccc(C2=CC(C3CC3)N(Cc3sc4ccccc4c3Cl)CC2)cc1 (stereo not given),0.0908,1.02,-0.107,0.261,0.166,0.503,1.14,-1.71 (inactive),0.19,-0.0296,1.56,-0.102 (inactive),-5.01 (inactive),1.47 (inactive),1.55,-1.09 (inactive),-0.0416,0.448,0.68,-0.0493
COC(=O)[C@H]1[C@@H](O)[C@@]2(O)c3c(OC)cc(OC)cc3O[C@@]2(c2ccc(OC)cc2)[C@@H]1c1ccccc1,-0.327,0.287,-0.0894,0.52,0.514,0.167,0.357,0.128 (inactive),0.0836,-0.152,0.002,-0.543 (inactive),-2.36 (inactive),0.118 (inactive),0.485,0.449 (inactive),-0.221,0.782,0.708,-0.0714
COC(=O)NCC=Cc1nc(CCC=CC(=O)O[C@H]2CC3CC(=O)O[C@@H](C=CCC(C)C)C[C@@H]4CC[C@H](C)[C@@H](C[C@@H](OC)C[C@H](C2)O3)O4)co1,-0.117,-0.381,-0.114,-0.328,-0.896,-0.657,-0.905,0.524 (inactive),-0.15,-0.12,-1.35,-1.77 (inactive),-4.74 (inactive),-0.209 (inactive),-0.562,0.162 (inactive),-0.174,-0.593,-2,-0.201
CN1CCC(c2ccc(CO)cc2)=CC1C1CC1 (stereo not given),-0.394,-0.0038,-0.158,-0.301,-0.616,-0.292,0.839,0.666 (inactive),-0.337,-0.164,0.142,-1.01 (inactive),-1.39 (inactive),0.978 (inactive),-0.183,-0.409 (inactive),-0.308,0.062,-0.218,-0.154
CCCc1cc2c(n1Cc1ccc(C)cc1)C(C)C1CN(C(=O)c3ccccc3)C(C)(C(=O)OC)C21 (stereo not given),1.37,1.32,0.459,1.14,1.43,1.32,1.08,-0.876 (inactive),1.95,0.321,0.0451,-1.78 (inactive),0.625 (inactive),-0.689 (inactive),3.08,-0.694 (inactive),1.02,-0.366,1.11,0.834
COc1cc2c(cc1O)C(C)N(C)CC2 (stereo not given),0.661,-0.144,-0.0345,-0.021,0.358,-0.0581,1.14,-1.13 (inactive),-0.0662,0.176,-0.474,0.051 (inactive),-2.28 (inactive),-1.65 (inactive),0.0713,0.891 (inactive),0.0914,-0.19,-0.245,0.0841
C=C(CC1(CNP(=O)(c2ccccc2)c2ccccc2)CC1)c1ccccc1,0.019,-0.115,0.179,0.33,0.777,1.69,0.525,-3.35 (inactive),0.622,-0.0618,-0.683,0.0836 (inactive),1.79 (inactive),-0.165 (inactive),1.98,0.0375 (inactive),-0.0934,-0.682,-0.343,-0.0493
CCc1cc2c(nc1CC)CCN(CCC(C)=NOC)C2,0.515,0.974,-0.0097,0.324,0.608,0.0159,0.763,2.07 (inactive),0.497,0.113,0.766,0.259 (inactive),-1.54 (inactive),-0.21 (inactive),0.839,-0.0797 (inactive),0.327,0.601,0.0855,0.0631
COC(=O)[C@@]1(Cc2ccc(F)cc2)[C@H]2c3cc(C(=O)N(C)C)[nH]c3C[C@H]2CN1C(=O)c1ccccc1,0.0665 [setting not given],-0.441 [setting not given],-0.162 [setting not given],0.203 [setting not given],1.35,0.986,1.06,0.832 [setting not given] (inactive),0.656,-0.236,-0.128,0.531 [setting not given] (inactive),0.0211 [setting not given] (inactive),0.229 [setting not given] (inactive),3.23,-0.152 [setting not given] (inactive),0.153 [setting not given],-0.512,-0.388,-0.0573 [setting not given]
O=P(c1ccccc1)(c1ccccc1)N1CC2(CC2)CC(O)(c2ccccc2)C1 (stereo not given),0.234,-0.86,0.0316,0.862,1.65,0.963,1.33,-2.28 (inactive),0.553,0.21,-0.25,-1.51 (inactive),-1.4 (inactive),-1.9 (inactive),3.57,-0.0435 (inactive),-0.0208,-0.62,0.498,0.066
COC(=O)[C@@]1(Cc2ccccc2)[C@H]2c3cc(C(=O)N(C)C)[nH]c3C[C@H]2CN1C(=O)c1ccccc1,0.469,-0.365,-0.0063,-0.12,0.335,1.03,0.954,1.82 (inactive),-0.0765,0.0176,-0.94,0.0969 (inactive),0.8 (inactive),0.98 (inactive),0.745,-0.482 (inactive),-0.0238,-1.23,-0.984,-0.116
OCc1ccc(C2=CC(c3cccs3)N(Cc3cccc(OC(F)(F)F)c3)CC2)cc1 (stereo not given),-0.0593,0.466,-0.0996,-0.242,-0.515,0.764,0.536,-0.39 (inactive),-0.0002,0.0908,1.08,-0.583 (inactive),-3.83 (inactive),4.58 (inactive),1.1,0.398 (inactive),-0.145,0.257,0.0155,-0.1
